# Laboratory results reported in ChEMBL document CHEMBL3988442, “University of Dundee, Small-Polar-MMV Screening Library” (2021).
# For some assays here: Entries with a potency or affinity are not part of this list.
# What was measured:
# Set-up in all cases: scale not given: direction of the effect not stated beside the values
# [1] = molecular target: Protein translocase subunit SecA (Escherichia coli (strain K12)) (UniProt P10408); experiment: Assay to Identify E. coli SecA ATPase Inhibitors; format: functional; conditions: 30 µM
# [2] = molecular target: T1, Ubiquitin-activating enzyme e1, putative (Leishmania donovani (strain BPK282A1)) (UniProt E9BSI1); experiment: Leishmania donovani Ubiquitin Activating Enzyme (LdE1); format: functional; conditions: 30 µM
# T1 sequence (whole entry): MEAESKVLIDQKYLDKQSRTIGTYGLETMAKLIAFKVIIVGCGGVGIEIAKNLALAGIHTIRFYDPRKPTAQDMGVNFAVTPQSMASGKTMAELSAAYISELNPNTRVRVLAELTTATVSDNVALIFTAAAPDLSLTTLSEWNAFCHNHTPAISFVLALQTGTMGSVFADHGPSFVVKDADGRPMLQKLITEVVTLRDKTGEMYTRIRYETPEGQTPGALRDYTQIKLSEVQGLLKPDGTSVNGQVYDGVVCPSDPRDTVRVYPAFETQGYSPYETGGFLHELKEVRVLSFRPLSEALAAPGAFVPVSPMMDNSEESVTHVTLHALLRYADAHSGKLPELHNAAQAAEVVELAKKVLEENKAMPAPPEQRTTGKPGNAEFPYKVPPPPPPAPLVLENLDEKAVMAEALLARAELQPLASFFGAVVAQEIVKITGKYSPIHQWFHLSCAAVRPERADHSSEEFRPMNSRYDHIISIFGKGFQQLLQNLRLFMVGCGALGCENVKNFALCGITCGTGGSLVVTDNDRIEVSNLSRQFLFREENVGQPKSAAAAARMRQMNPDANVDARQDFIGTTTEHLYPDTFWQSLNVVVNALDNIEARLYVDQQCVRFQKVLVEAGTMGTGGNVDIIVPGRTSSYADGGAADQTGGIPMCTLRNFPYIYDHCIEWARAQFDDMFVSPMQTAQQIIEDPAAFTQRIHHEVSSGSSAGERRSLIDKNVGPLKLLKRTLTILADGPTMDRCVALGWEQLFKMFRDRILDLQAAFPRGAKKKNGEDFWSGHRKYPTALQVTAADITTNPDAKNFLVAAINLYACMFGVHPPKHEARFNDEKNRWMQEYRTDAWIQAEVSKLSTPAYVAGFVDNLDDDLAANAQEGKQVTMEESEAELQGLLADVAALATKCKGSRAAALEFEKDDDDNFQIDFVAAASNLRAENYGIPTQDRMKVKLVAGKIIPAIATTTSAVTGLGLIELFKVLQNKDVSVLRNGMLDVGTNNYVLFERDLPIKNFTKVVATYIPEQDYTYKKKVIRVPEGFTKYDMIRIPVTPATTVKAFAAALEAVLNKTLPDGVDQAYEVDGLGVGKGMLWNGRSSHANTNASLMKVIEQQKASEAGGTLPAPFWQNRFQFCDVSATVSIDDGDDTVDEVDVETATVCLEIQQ
# [3] = molecular target: AMP-activated protein kinase, AMPK (Homo sapiens) (UniProt P54646+O43741+P54619+Q9UGJ0+Q9Y478+Q13131+Q9UGI9); experiment: AMP-dependent Kinase enzyme assay. An in vitro enzyme assay that detects ADP turnover that is directly proportional to AMPK activity. This uses naive AMPK that is activated during the assay with MK-8722; format: functional; conditions: 30 µM
# [4] = molecular target: Sialic acid-binding Ig-like lectin 9 (Homo sapiens) (UniProt Q9Y336); experiment: Hs-Siglec9 ALPHAscreen SOP 20170721; conditions: 10 µM
# Trypanosoma cruzi = experiment: Trypanosoma cruzi phosphomannomutase and mannose-1-phosphate guanylyltransferase assay; format: functional; conditions: 10 µM
# [5] = molecular target: T2, Arginase-2, mitochondrial (Homo sapiens) (UniProt P78540); experiment: in vitro enzyme assay to detect the production of urea directly proportional to the activity of Arginase II; format: functional; conditions: 33.3 µM; note: in the data most compounds retested in dose-response had high values
# T2 sequence (whole entry): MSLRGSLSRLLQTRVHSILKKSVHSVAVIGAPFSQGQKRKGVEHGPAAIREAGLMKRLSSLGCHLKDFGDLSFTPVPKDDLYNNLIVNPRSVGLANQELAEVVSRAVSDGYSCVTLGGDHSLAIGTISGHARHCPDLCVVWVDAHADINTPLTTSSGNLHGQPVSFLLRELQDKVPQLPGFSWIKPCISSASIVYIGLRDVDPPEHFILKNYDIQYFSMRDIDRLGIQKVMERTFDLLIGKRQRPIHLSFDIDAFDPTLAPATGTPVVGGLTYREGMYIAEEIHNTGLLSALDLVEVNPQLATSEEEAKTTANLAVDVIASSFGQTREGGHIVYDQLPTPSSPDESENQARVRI
# [6] = molecular target: T3, Proteasome subunit beta (Trypanosoma cruzi) (UniProt O96673); experiment: Trypanosoma cruzi proteasome chymotrypsin-like activity (TcProtChymo) assay.; note: in the data most compounds retested in dose-response had high values; format: functional; conditions: 9.37 µM
# T3 sequence (whole entry): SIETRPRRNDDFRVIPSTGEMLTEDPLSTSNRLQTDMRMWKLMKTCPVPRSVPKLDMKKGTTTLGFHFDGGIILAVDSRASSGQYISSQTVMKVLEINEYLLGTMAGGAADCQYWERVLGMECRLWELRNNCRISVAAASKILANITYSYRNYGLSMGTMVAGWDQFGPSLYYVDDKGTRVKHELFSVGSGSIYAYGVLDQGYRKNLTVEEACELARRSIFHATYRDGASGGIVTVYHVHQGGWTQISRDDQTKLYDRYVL
# Homo sapiens = species on record: Homo sapiens; experiment: To identify inhibition of the IFN signalling (Jak-Stat) pathway via expression of an eGFP reporter gene under the control of an IFN-stimulated response element (ISRE) containing MxA promoter.; format: functional; conditions: 30 µM
# [7] = molecular target: T4, Tyrosyl-tRNA synthetase, putative (Trypanosoma cruzi (strain CL Brener)) (UniProt Q4DSP6); experiment: Trypanosoma cruzi tyrosyl tRNA synthetase (TcYRS) _High Tyrosine SOP; format: functional; conditions: 30 µM; note: in the data most compounds retested in dose-response had high values
# T4 sequence (whole entry): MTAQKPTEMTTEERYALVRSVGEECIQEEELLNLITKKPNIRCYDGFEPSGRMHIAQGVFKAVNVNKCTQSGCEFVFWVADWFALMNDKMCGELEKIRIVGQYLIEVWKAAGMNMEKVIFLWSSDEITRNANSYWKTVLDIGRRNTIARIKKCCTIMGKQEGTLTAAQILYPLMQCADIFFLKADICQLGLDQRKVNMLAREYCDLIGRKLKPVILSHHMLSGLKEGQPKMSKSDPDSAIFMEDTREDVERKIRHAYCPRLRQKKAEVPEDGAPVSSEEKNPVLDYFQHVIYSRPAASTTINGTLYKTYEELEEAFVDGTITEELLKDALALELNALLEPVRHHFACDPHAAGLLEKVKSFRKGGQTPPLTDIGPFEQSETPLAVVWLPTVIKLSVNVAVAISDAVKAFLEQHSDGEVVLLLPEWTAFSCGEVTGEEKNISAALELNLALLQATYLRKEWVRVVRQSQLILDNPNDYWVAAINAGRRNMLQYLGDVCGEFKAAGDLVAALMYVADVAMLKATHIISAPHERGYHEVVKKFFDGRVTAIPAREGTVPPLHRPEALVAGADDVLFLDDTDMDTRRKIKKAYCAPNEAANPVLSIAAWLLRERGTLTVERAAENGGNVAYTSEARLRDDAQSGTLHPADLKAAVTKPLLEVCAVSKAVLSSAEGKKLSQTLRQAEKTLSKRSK
# [8] = molecular target: T4, Tyrosyl-tRNA synthetase, putative (Trypanosoma cruzi (strain CL Brener)); experiment: Trypanosoma cruzi tyrosyl tRNA synthetase (TcYRS) SOP; format: functional; conditions: 30 µM
# [9] = molecular target: Chromo domain-containing protein 1 (Saccharomyces cerevisiae (strain ATCC 204508 / S288c) (Baker's yeast)) (UniProt P32657); experiment: ScCHD-1 Enzyme Inhibition Assay; format: functional; conditions: 30 µM; note: in the data most compounds retested in dose-response had high values
# Sequence of Chromo domain-containing protein 1 (Saccharomyces cerevisiae (strain ATCC 204508 / S288c) (Baker's yeast)) (P32657 whole entry, the tested form may be a part): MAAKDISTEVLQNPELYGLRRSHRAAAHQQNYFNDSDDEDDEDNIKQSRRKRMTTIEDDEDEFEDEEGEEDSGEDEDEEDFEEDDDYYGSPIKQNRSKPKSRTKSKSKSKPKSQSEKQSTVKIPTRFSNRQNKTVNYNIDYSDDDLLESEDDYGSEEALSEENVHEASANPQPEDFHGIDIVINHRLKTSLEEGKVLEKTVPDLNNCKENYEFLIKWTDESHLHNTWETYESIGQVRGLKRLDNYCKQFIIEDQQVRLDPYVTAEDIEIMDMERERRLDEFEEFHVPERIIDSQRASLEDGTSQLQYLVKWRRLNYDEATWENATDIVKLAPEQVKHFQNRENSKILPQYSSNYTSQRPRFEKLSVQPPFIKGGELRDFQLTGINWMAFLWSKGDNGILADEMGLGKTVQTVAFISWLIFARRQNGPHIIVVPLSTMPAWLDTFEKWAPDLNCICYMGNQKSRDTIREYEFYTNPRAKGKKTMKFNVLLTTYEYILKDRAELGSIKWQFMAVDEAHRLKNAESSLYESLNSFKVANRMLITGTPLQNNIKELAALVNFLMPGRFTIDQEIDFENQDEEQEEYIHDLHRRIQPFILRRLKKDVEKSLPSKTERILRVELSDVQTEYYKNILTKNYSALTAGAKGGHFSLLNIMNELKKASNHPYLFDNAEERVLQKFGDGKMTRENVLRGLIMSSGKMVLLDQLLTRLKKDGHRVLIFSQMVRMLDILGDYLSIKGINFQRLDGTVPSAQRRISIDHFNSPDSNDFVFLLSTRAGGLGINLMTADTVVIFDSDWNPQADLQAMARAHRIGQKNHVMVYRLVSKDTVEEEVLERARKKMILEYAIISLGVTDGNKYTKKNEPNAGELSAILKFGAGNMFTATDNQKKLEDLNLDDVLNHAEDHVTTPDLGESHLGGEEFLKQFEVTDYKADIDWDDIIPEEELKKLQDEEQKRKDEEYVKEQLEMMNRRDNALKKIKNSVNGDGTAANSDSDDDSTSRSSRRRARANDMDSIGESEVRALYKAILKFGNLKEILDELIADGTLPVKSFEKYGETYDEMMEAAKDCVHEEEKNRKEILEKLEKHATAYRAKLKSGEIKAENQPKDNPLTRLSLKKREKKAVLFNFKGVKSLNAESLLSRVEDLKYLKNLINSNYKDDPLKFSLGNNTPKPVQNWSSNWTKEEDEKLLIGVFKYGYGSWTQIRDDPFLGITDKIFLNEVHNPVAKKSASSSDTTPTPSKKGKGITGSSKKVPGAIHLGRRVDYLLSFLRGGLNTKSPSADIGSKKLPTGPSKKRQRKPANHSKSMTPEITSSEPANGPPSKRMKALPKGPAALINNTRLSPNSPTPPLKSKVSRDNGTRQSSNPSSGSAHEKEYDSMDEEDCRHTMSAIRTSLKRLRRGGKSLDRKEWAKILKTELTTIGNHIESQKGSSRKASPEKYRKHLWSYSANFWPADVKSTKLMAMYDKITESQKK
# Sequence of Sialic acid-binding Ig-like lectin 9 (Homo sapiens) (Q9Y336 whole entry): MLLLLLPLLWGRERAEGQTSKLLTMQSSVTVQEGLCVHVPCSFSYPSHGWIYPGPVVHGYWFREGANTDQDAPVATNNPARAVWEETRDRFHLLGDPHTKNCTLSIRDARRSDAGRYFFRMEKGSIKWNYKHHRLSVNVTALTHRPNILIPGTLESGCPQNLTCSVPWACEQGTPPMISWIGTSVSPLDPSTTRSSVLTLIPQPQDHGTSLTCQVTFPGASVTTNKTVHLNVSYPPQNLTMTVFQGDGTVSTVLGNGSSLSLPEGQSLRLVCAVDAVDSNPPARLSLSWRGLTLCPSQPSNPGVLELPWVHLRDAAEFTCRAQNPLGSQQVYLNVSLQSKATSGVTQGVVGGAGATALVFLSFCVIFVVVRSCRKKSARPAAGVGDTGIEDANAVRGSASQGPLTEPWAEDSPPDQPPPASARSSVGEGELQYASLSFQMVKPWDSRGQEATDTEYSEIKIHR
# Sequence of Protein translocase subunit SecA (Escherichia coli (strain K12)) (P10408 whole entry): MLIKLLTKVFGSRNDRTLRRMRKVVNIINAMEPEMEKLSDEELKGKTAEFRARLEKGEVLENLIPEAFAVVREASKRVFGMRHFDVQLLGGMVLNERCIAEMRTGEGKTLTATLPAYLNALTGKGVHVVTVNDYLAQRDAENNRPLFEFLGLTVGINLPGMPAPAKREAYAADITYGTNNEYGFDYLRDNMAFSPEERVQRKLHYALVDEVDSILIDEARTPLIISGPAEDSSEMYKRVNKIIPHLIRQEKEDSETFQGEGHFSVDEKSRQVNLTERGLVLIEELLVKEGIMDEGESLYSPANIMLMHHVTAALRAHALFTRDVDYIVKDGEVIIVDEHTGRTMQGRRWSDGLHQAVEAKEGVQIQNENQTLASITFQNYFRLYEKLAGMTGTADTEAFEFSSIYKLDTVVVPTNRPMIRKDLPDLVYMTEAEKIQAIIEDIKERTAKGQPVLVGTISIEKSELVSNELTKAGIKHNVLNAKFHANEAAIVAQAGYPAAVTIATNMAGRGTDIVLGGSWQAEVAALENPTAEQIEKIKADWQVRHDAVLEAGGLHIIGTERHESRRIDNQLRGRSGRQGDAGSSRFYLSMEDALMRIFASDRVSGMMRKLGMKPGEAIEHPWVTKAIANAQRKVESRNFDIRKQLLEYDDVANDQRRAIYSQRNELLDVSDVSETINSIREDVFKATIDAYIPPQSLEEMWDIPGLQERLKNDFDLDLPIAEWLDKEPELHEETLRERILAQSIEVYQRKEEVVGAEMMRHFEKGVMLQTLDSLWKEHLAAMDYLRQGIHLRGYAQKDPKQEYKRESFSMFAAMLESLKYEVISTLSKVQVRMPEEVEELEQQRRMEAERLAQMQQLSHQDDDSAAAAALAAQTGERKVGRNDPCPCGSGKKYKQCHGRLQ
SMILES,Percent Effect [1],Percent Effect [2],Percent Effect [3],Percent Effect [4],Percent Effect (Trypanosoma cruzi),Percent Effect [5],Percent Effect [6],Percent Effect (Homo sapiens),Percent Effect [7],Percent Effect [8],Percent Effect [9]
COCCCNC(=O)N1CCCC(c2nncn2C)C1 (stereo not given),-5.16%,2.63%,-3.92%,8.87%,-3.46%,0.36%,7.87%,5.55%,0.493%,-6.17%,2.53%
CCCNC(=O)Nc1cc2c(cc1SC)OCCO2,-5.72%,13.5%,-3.48%,12.2%,2.93%,11.2%,10.7%,-1.29%,8.91%,8.54%,-6.19%
Cc1cnn(CCC(=O)N2CCN(c3ncccc3Cl)CC2)c1,-2.22%,3.8%,10.2%,2%,-4.21%,1.94%,10.3%,18.8%,1.04%,2.53%,-5.44%
CCOC(C)c1nc(CN2CCN(c3nccc(C)n3)CC2)cs1 (stereo not given),-1.18%,0%,-0.85%,-1.42%,0.386%,-0.476%,10.2%,-0.937%,-3.7%,2.44%,-2.47%
Cc1ccc(CN(C)C(=O)CN2CCCC2Cn2cccn2)o1 (stereo not given),0.121%,2.7%,-3.95%,12.4%,5.99%,0%,1.9%,-5.92%,2.65%,7.32%,-4.66%
COc1ccccc1C(=O)N1CC(Cc2nccc3ccn(C)c23)C1,-7.05%,17.6%,2.79%,6.36%,4.15%,-2.09%,6.4%,13.2%,6.45%,14.3%,-16.6%
COCCN1CCc2cc(C(=O)NCC3CC3)c(NC(C)C)nc2CC1,-2.06%,8%,4.16%,9.64%,-1.74%,-27.8%,13.2%,55.7%,1.04%,12.5%,-10.2%
CCC(C)N(C)S(=O)(=O)c1ccc(CCNC(C)=O)s1 (stereo not given),-1.87%,-4.17%,-4.26%,-5.04%,-2.62%,0.442%,8.77%,10.4%,-3.16%,-5.13%,5.31%
CC(C)c1nc(C2CCCN(C(=O)c3ccc4nccn4c3)C2)no1 (stereo not given),-2.08%,10.4%,2.88%,12.4%,-1.47%,1.47%,3.15%,-11.3%,1.91%,7.06%,-11.9%
Cc1cccc(CN2C(=O)CO[C@@H]3CN(Cc4nccn4C)C[C@H]32)c1,0.226%,10.8%,-0.86%,-6.69%,3.91%,25.8%,20.5%,12.6%,9.9%,18.3%,-3.16%
